Measured values: PubChem BioAssay AID602247 (The Scripps Research Institute Molecular Screening Center, 2012)
Hit rate of the full screen: of about 360,000 compounds, about 80 (0.02%) were called active. Shown is part of a subset that was picked to be rich in actives. Unmarked numbers belong to inactive results.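 The calls were made as follows: active = activation above the run cutoff, the mean activation of all test compounds plus 3 SD (cut at about 40% in these data); inactive = the rest.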

Assay: ATP EC20 calcium response enhancers, parental CHO-K1 – cell-based, Fluo-8 calcium fluorescence, full deck, 1536-well, counter-screen for M1 PAM project, primary screen (AID 602247);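 also: peak over basal fluorescence ratio in a 140 s read after ATP addition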
Conditions: parental CHO-K1, ATP EC20, Fluo-8 calcium fluorescence; at 3 µM; hits give high values; 0% at ATP EC20, 100% at ATP max

Question: Which activation does the source give for O=C1c2cccc3cccc(c23)C(=O)N1c1cccc(O)c1 here?
Answer: 12.7%

Question: With Cc1ccc(NC(=O)C2(N3CCC3=O)CCCCC2)cc1 as the compound, how does the activation read?
Answer: 30.7%

Question: With CCOC(=O)C1CCN(CCC(=O)Nc2cccc(C)c2)CC1 as the compound, how does the activation read?
Answer: -4.96%

Question: With CC(=O)O[C@H]1CC[C@@]2(C)[C@@H](CC[C@@H]3[C@@H]2CC[C@]2(C)[C@@H](C(C)(C)O)C[C@@H]32)C1 as the compound, how does the activation read?
Answer: 4%

Question: Which activation does the source give for O=[N+]([O-])c1ccc(N2CCN(c3ccc(F)cc3)CC2)cn1 here?
Answer: -7.83%

Question: Which activation does the source give for CCOc1ccc(C(=O)Nc2ccc(S(=O)(=O)NCC3CCCO3)cc2)cc1OCC (stereo unspecified) here?
Answer: -16.7%

Question: For C[C@@H]1CN([C@@H](C)CO)C(=O)c2cc(NS(C)(=O)=O)ccc2O[C@@H](C)CCCCO[C@H]1CN(C)C(=O)Nc1ccc2c(c1)OCO2, which activation is on record?
Answer: 5.94%

Question: For CSc1ccccc1C(=O)OCC(=O)N1CCN(C(C)=O)CC1, which activation is on record?
Answer: 15.7%

Question: With O=C(CC(NCCN1CCOCC1)C(=O)O)Nc1cccc(Cl)c1 (stereo unspecified) as the compound, how does the activation read?
Answer: 20.9%

Question: Which activation does the source give for Cc1cc(C)c(S(=O)(=O)N(C)CC(=O)NCC2CCCO2)c(C)c1 (stereo unspecified) here?
Answer: -22.7%

Question: Which activation does the source give for Cc1ccc(NC(=O)CN(C)C(=O)c2ccc(Br)o2)cc1 here?
Answer: -2.97%

Question: For C[C@H]([C@@H](O)[C@@H](O)[C@@H](C)C(C)(C)C)[C@H]1CC[C@H]2C3CC[C@H]4C[C@H](OS(=O)(=O)O)[C@@H](OS(=O)(=O)O)C[C@]4(C)[C@H]3CC[C@]12C (stereo partly specified), which activation is on record?
Answer: 46.3% (active)

Question: For NC(=O)c1ncn([C@@H]2O[C@H](CN=C3NS(=O)(=O)c4ccccc43)[C@@H](O)[C@H]2O)n1, which activation is on record?
Answer: 12.9%

Question: For COCCNC(=O)C1CCN(C(=O)C2CC(=O)N(c3ccc(C)cc3)C2)CC1 (stereo unspecified), which activation is on record?
Answer: 7.97%

Question: For COc1ccc(CN2C(=O)CC(Cc3ccc(C)cc3)C2=O)cc1OC (stereo unspecified), which activation is on record?
Answer: 0.86%

Question: For C/C(N)=C(\C#N)C(=O)NCCc1ccccn1, which activation is on record?
Answer: 21.8%

Question: For COc1ccccc1C(=O)N/C(=C/c1ccc2c(c1)OCO2)C(=O)Nc1cccc(C(=O)O)c1, which activation is on record?
Answer: -17.7%

Question: With CCN(CC)Cc1cc(C(C)=O)ccc1O as the compound, how does the activation read?
Answer: -6.07%

Question: Which activation does the source give for NC1=NC(=O)C2(COC(c3ccccc3Cl)OC2)S1 (stereo unspecified) here?
Answer: 19%

Question: Which activation does the source give for C#CCCOC(=O)N1C2=NC(C(=O)OC)=C(C(=O)OC)[C@@H]3N(C)c4ccc(OC)cc4[C@]23C[C@H]1C(=O)OC here?
Answer: -12.8%

Question: Which activation does the source give for Cc1cc(C)n(-c2nnc(C)n2NC(=O)c2cccc(Cl)c2)n1 here?
Answer: 9.43%

Question: For COc1ccc(-n2ncc3c2CC(C)(C)CC3NC(=O)CCc2c(C)noc2C)cc1 (stereo unspecified), which activation is on record?
Answer: -2.15%

Question: With O=C(Nc1cccnc1)c1cc2cc(Br)ccc2oc1=O as the compound, how does the activation read?
Answer: -7.52%

Question: With CC1CCCN(C(C(=O)Nc2ccc(C(C)C)cc2)c2ccc3c(c2)OCO3)C1 (stereo unspecified) as the compound, how does the activation read?
Answer: 10.5%

Question: Which activation does the source give for O=C(CSc1nnc(-c2cccs2)n1Cc1ccco1)c1ccc2c(c1)OCO2 here?
Answer: 22.8%

Question: Which activation does the source give for COc1cccc(NC(=O)C(=O)c2cn(CC(=O)N3CCOCC3)c3ccccc23)c1 here?
Answer: -2.46%

Question: Which activation does the source give for Cc1ccc(N2CCN(c3ccc(C)cc3)C2c2ccccn2)cc1 here?
Answer: -7.38%

Question: Which activation does the source give for O=C(O)c1cccc2c1C(=O)N(C1CCCCC1)C2 here?
Answer: 12.5%

Question: With O=C1c2ccncc2C(=O)N1C1CCCCC1 as the compound, how does the activation read?
Answer: 15.5%

Question: For Cc1ccc(C)c(NC(=O)C2CC(=O)N(C(C)C)C2)c1 (stereo unspecified), which activation is on record?
Answer: 12.2%

Question: With NC1=NC2(CCCCC2)N(c2ccc(F)cc2F)C(N)=N1 as the compound, how does the activation read?
Answer: -9.48%

Question: With O=C(CN1C(=O)NC2(CCCC2)C1=O)Nc1cc(C(F)(F)F)ccc1N1CCOCC1 as the compound, how does the activation read?
Answer: -14.5%

Question: With OCC(O)C1OCOC(C(O)CO)C1O (stereo unspecified) as the compound, how does the activation read?
Answer: -2.45%

Question: For COc1ccc(OC)c(NC(=O)CSc2nc3cccnc3n2C)c1, which activation is on record?
Answer: 9.99%

Question: With Cc1ccc(C)c(OCCC(=O)Nc2cccc(S(=O)(=O)N3CCCC3)c2)c1 as the compound, how does the activation read?
Answer: 10.7%

Question: Which activation does the source give for COC(=O)Cn1cnc2scc(-c3ccc(C)c(C)c3)c2c1=O here?
Answer: 12.6%

Question: For Cc1ccc(-c2nnc(Nc3ccc(C(=O)N(C)C)cc3)c3ccccc23)cc1S(N)(=O)=O, which activation is on record?
Answer: -6.44%

Question: Which activation does the source give for COc1ccccc1NC(=O)C(CC(=O)O)Cc1cc(C)cc(C)c1 (stereo unspecified) here?
Answer: 22.4%

Question: For CCC(C(=O)NC1CCCC1)N(C(=O)Cn1nnc(-c2ccc(C)o2)n1)c1ccc(OC)c(OC)c1 (stereo unspecified), which activation is on record?
Answer: -0.54%

Question: Which activation does the source give for CN(C)/C(CN1CCCCC1)=C1\N=C(c2ccccc2)OC1=O here?
Answer: 19.8%

Question: Which activation does the source give for CC(NC(=O)c1cc2cc(Cl)ccc2oc1=N)c1ccccc1 (stereo unspecified) here?
Answer: 4.16%

Question: Which activation does the source give for C=CCOc1ccccc1NC(=O)CN1C(=O)CNC1=O here?
Answer: 13.6%

Question: For Cc1ccc(OC(=O)c2cncc(Br)c2)c(C)c1, which activation is on record?
Answer: -0.46%

Question: For O=C(c1ccc(=O)[nH]c1)N(Cc1ccco1)C1(C(=O)NC2CCCCC2)CCCCC1, which activation is on record?
Answer: 7.15%

Question: With Cc1noc(NS(=O)(=O)c2ccc(NC(=O)c3oc4ccc(F)cc4c3C)cc2)c1C as the compound, how does the activation read?
Answer: 14.4%

Question: For COC(=O)c1cccc(N(C(=O)CNC(=O)c2cccs2)C(C(=O)NCC2CCCO2)c2ccc(OC)c(OC)c2)c1 (stereo unspecified), which activation is on record?
Answer: 6.05%

Question: For COCCn1c(=O)[nH]c2cc(C(=O)NCc3cccnc3)ccc2c1=O, which activation is on record?
Answer: 6.89%

Question: For CCOc1cc(C2C(C(=O)OC(C)C)=C(C)NC3=C2C(=O)CCC3)cc([N+](=O)[O-])c1O (stereo unspecified), which activation is on record?
Answer: 14.9%

Question: With O=C(Cn1cc(C(F)(F)F)ccc1=O)N/N=C/c1ccc(Cl)cc1Cl as the compound, how does the activation read?
Answer: 3.42%

Question: With CC(C)NC(=O)NC(=O)CSc1nnc(-c2ccccc2F)n1N as the compound, how does the activation read?
Answer: 30%

Question: Which activation does the source give for CCOc1ccccc1NC(=O)C1CCN(S(=O)(=O)c2c(C)nn(C)c2C)CC1 here?
Answer: -1.01%

Question: Which activation does the source give for CCOc1cc(/C=N/NC(=O)c2cc(-c3ccccc3)nc3ccccc23)ccc1O here?
Answer: 40.7% (active)

Question: With O=c1cc(CN2CCN(S(=O)(=O)/C=C/c3ccccc3)CC2)c2ccc(O)cc2o1 as the compound, how does the activation read?
Answer: -3.7%

Question: Which activation does the source give for O=S(=O)(NCc1ccc2c(c1)OCO2)c1cccc2nsnc12 here?
Answer: -1.4%

Question: With C/C(=N/NC(=O)CSc1ccccn1)c1ccc([N+](=O)[O-])cc1 as the compound, how does the activation read?
Answer: 22.4%

Question: With COc1ccc(OC)c(C(=O)NC(CC(N)=O)c2ccc(N3CCC(N4CCCCC4)CC3)c([N+](=O)[O-])c2)c1 (stereo unspecified) as the compound, how does the activation read?
Answer: 26.1%
